Measured values taken from the supplement of paper PMC7366291.
Where a name gives a salt, the structure may show the parent alone. ± gives the standard deviation or the standard deviation of the averaged measurements.

What was measured:
Conditions in all cases: 25 µM; exposure: 24-48 hpf
[1] = system: Danio rerio Tg(wt1b:EGFP) embryo, pronephros; experiment: glomerular separation, fold change vs DMSO control; higher = glomeruli further apart (abnormal)
In short: (§1)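 From 24 to 48 hpf, at 28.5°C, dechorionated Tg(wt1b:EGFP) zebrafish embryos sat in HEPES-buffered E3 with 0.003% PTU carrying 25 μM compound and 0.5% DMSO. Their pronephroi were imaged dorsally in 96-well plates filled with agarose, using 470 nm light and 10 z-slices. A Fiji macro measured distances and angles between 16 reference points that were set manually on maximum projections, and any value more than 2 SD from its feature mean was excluded. Features are expressed as fold change relative to the mean of DMSO-treated embryos imaged on the same day.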

[2] = system: Danio rerio Tg(wt1b:EGFP) embryo, pronephros; experiment: glomerular width (mean of left and right), fold change vs DMSO control; higher = wider glomerulus
In short: as §1

[3] = system: Danio rerio Tg(wt1b:EGFP) embryo, pronephros; experiment: fraction of imaged embryos annotated as normal kidney; higher = less nephrotoxic; extreme values may be limits of the assay
In short: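 Embryos of the Tg(wt1b:EGFP) zebrafish line were dechorionated and held in 12-well plates with 25 μM compound in 0.5% DMSO and 5 mM HEPES-buffered E3 containing 0.003% PTU, from 24 to 48 hpf at 28.5°C. Larvae were then anaesthetised with tricaine, set dorsal side up in agarose-filled 96-well plates, and their pronephroi imaged by widefield fluorescence at 470 nm over 10 z-slices. Each value is the fraction of embryos per treatment placed in the normal-kidney category after manual annotation of maximum projections.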

[4] = system: Danio rerio Tg(wt1b:EGFP) embryo, pronephros; experiment: pronephric angle neck segment to proximal convoluted tubule (mean of left and right), fold change vs DMSO control; higher = larger pronephric angle
In short: as §1

SMILES	glomerular separation [1]	glomerular width [2]	fraction of imaged embryos annotated as normal kidney [3]	pronephric angle neck segment [4]
Cc1cc(=O)oc2cc(O)ccc12 [Hymecromone]	0.837 ± 0.36	1 ± 0.013	0.909	0.98 ± 0.01
CS(=O)(=O)c1ccc([C@@H](O)[C@@H](CF)NC(=O)C(Cl)Cl)cc1 [Florfenicol]	1.03 ± 0.47	1.01 ± 0.083	1	1.01 ± 0.034
CNCCC(Oc1ccc(C(F)(F)F)cc1)c1ccccc1 (stereo not given) [Fluoxetine hydrochloride]	1.23 ± 0.69	0.903 ± 0.041	0.583	1.04 ± 0.054
COc1cccc2c1C(=O)c1c(O)c3c(c(O)c1C2=O)C[C@@](O)(C(=O)CO)C[C@@H]3O[C@H]1C[C@H](N)[C@H](O)[C@H](C)O1 [Doxorubicin hydrochloride]	1.19 ± 0.75	0.959 ± 0.11	0.75	0.9779 ± 0.0016
O=C(OCCOCCO)c1ccccc1Nc1cccc(C(F)(F)F)c1 [Etofenamate]	3.04 ± 0.95	0.684 ± 0.026	0	1.75 ± 0.018
CC(=O)OCC(=O)[C@@]1(O)CC[C@H]2[C@@H]3CCC4=CC(=O)CC[C@]4(C)[C@H]3[C@@H](O)C[C@@]21C [Cortisol acetate]	1.43 ± 0.59	1.29 ± 0.049	0.25	1.01 ± 0.031
COc1ccc(-c2cc(=S)ss2)cc1 [Anethole-trithione]	1.04 ± 0.42	0.886 ± 0.027	0.909	1.04 ± 0.066
OCCN1CCN(CCCN2c3ccccc3Sc3ccc(C(F)(F)F)cc32)CC1 [Fluphenazine dihydrochloride]	1.03 ± 0.53	1.07 ± 0.02	0.833	0.932 ± 0.013
NS(=O)(=O)c1cc(C(=O)O)cc(N2CCCC2)c1Oc1ccccc1 [Piretanide]	1.08 ± 0.68	1.02 ± 0.048	0.917	1.03 ± 0.038
Cc1onc(-c2c(F)cccc2Cl)c1C(=O)N[C@@H]1C(=O)N2[C@@H]1SC(C)(C)[C@@H]2C(=O)O [Flucloxacillin sodium]	1.05 ± 0.33	0.989 ± 0.024	0.833	0.958 ± 0.025
N=C(N)NC(=O)c1nc(Cl)c(N)nc1N [Amiloride hydrochloride dihydrate]	0.835 ± 0.27	0.978 ± 0.074	0.583	0.985 ± 0.023
O=P(O)(O)C(O)(Cc1cccnc1)P(=O)(O)O [Risedronic acid monohydrate]	0.755 ± 0.35	1.04 ± 0.032	0.833	0.975 ± 0.027
CS(=O)(=O)c1ccc([C@@H](O)[C@@H](CO)NC(=O)C(Cl)Cl)cc1 [Thiamphenicol]	0.938 ± 0.22	1.03 ± 0.024	1	0.978 ± 0.025
O=C1CC2(CCCC2)CC(=O)N1CCCCN1CCN(c2ncccn2)CC1 [Buspirone hydrochloride]	0.901 ± 0.35	1.02 ± 0.022	0.75	1.01 ± 0.034
CC(=O)OCC(=O)[C@@]1(O)[C@H](C)C[C@H]2[C@@H]3CCC4=CC(=O)C=C[C@]4(C)[C@@]3(F)[C@@H](O)C[C@@]21C [Dexamethasone acetate]	1 ± 0.25	1.252 ± 0.0072	1	1.02 ± 0.034
CO[C@H]1/C=C/O[C@@]2(C)Oc3c(C)c(O)c4c(O)c(c(/C=N/N5CCN(C)CC5)c(O)c4c3C2=O)NC(=O)/C(C)=C\C=C\[C@H](C)[C@H](O)[C@@H](C)[C@@H](O)[C@@H](C)[C@H](OC(C)=O)[C@@H]1C [Rifampicin]	1.08 ± 0.28	1.02 ± 0.018	0.833	0.991 ± 0.022
COc1ccccc1OCC(O)CN1CCN(CC(=O)Nc2c(C)cccc2C)CC1 (stereo not given) [Ranolazine]	0.739 ± 0.33	1.021 ± 0.0091	0.833	1.01 ± 0.029
CC(=O)CCCCn1c(=O)c2c(ncn2C)n(C)c1=O [Pentoxifylline]	0.678 ± 0.2	0.971 ± 0.032	0.583	0.752 ± 0.033
CCCCNc1ccc(C(=O)OCCOCCOCCOCCOCCOCCOCCOCCOCCOC)cc1 [Benzonatate]	1.12 ± 0.54	0.897 ± 0.012	0.7	1.09 ± 0.039
CC(CN(C)C)CN1c2ccccc2CCc2ccccc21 (stereo not given) [Trimipramine maleate salt]	0.996 ± 0.29	1.06 ± 0.087	0.833	0.972 ± 0.048
Cn1c(=O)c2c(ncn2CC(=O)O)n(C)c1=O [Acefylline]	1.12 ± 0.41	1 ± 0.029	0.917	1.02 ± 0.035
O=C(N/N=C/c1ccc([N+](=O)[O-])o1)c1ccc(O)cc1 [Nifuroxazide]	0.916 ± 0.47	1.02 ± 0.041	0.833	0.964 ± 0.028
Cc1cccc(N(C)C(=S)Oc2ccc3ccccc3c2)c1 [Tolnaftate]	2.28 ± 1.3	0.952 ± 0.03	0.75	1.05 ± 0.065
Nc1ccc(S(=O)(=O)Nc2ncccn2)cc1 [Sulfadiazine]	0.947 ± 0.41	1.03 ± 0.031	0.917	0.9587 ± 0.0092
CCOC(=O)C(C)(C)Oc1ccc(Cl)cc1 [Clofibrate]	2.62 ± 1.7	0.608 ± 0.044	0	1.66 ± 0.033
